# Results filed as inconclusive are left out. A number with no mark means an inactive call. Calls follow the shape of the dose curve; as a rule, active = well fitted cell-killing curve with a large enough effect in the repeat runs (not every such curve was filed as active); inconclusive = weak or mixed curves, or effect the other way; inactive = no such curve, though single readings can be large or run the other way.
# Test: qHTS assay to identify small molecule antagonists of the farnesoid-X-receptor (FXR) signaling pathway - cell viability counter screen (AID 743221); also: nearly all actives have a fitted effect of over 50% in size
# Details: FXR-bla HEK293T viability, CellTiter-Glo luminescence, 16 h; series mostly up to 62.6 µM; activity change, negative = cytotoxicity: at the top concentration
# Description: National Center for Advancing Translational Sciences [NCATS]
# NIH Chemical Genomics Center [NCGC]
# U.S. Environmental Protection Agency [EPA]
# National Institutes of Environmental Health Sciences [NIEHS]
# National Toxicology Program [NTP]
# U.S. Food and Drug Administration [FDA]
# The farnesoid-X-receptor (FXR), a nuclear hormone receptor, is highly expressed in liver, intestine, kidney and adrenal cortex. Natural ligands of FXR are the bile acids (Cholic acid, Chenodeoxy cholic acid etc). FXR is an important regulator of diverse metabolic pathways, including the bile acid homeostasis, lipid and glucose metabolisms. FXR regulates the expression of target genes by binding either as a monomer or as a heterodimer with the retinoid X receptor (RXR). Numerous studies have reported that FXR exerts protective function during cholestasis, diabetes, liver regeneration, and cancer. To identify compounds that inhibit FXR signaling, GeneBLAzer FXR-UAS-bla HEK 293T cell line (Invitrogen, Carlsbad, CA) containing a beta-lactamase reporter gene under the control of a UAS response element was used to screen the Tox21 10K compound library. The cytotoxicity of the Tox21 compound library against the FXR-bla cell line was tested in parallel by measuring the cell viability using CellTiter-Glo assay in the same wells.
# Tox21 Assay Protocol Summary:
# FXR-bla cells were dispensed at 5000 cells/5uL/well in 1536-well black wall/clear bottom plates using a Multidrop Combi (Thermo Fisher Scientific, Waltham, MA) dispenser. After the assay plates were incubated at 37 C and 5% CO2 for 5 h, 23 nL of compounds dissolved in DMSO, positive controls or DMSO only was transferred to the assay plate by a Pintool station (Kalypsys, San Diego, CA), followed by addition of 1 uL Chenodeoxycholic acid (50 uM, final concentration in the wells). The assay plates were incubated at 37C for 16 h. After 1 uL of LiveBLAzerTM B/G FRET substrate was added using a Bioraptr Flying Reagent Dispenser (FRD) workstation (Beckman Coulter, Indianapolis, IN), the plates were incubated at room temperature for 2 h, and fluorescence intensity was measured by an Envision plate reader (PerkinElmer, Shelton, CT). For cell viability readout that measures cytotoxicity, 4uL/well of CellTiter-Glo reagent was added into the assay plates using a Bioraptr FRD. After 30 min incubation at room temperature, the luminescence intensity in the plates was measured using a ViewLux plate reader (PerkinElmer).
# % is scaled to controls: 0 for no effect and ±100 for the full control effect.
row,Structure (SMILES),"activity change, negative = cytotoxicity"
1,CCSC(=O)N(CC)CC,12.5%
2,CC(C)C1CCC(C(=O)N[C@H](Cc2ccccc2)C(=O)O)CC1 (stereo not given in full),6.47%
3,C=CC(=O)O,12.3%
4,COC(=O)c1sccc1S(N)(=O)=O,-12.3%
5,CC1=CC[C@@]23C[C@@H]1C(C)(C)[C@@H]2CC[C@H]3C,3.4%
6,CC(=O)C(C)=O,10.5% [at 81.1 µM]
7,Nc1ccc(S(=O)(=O)NCc2ccccc2)cc1,-2.51%
8,CC(C)(C)C(O)/C=C/c1ccc2c(c1)OCO2 (stereo not given),1.44%
9,Cc1cc(CCC(=O)OCCOCCOCCOC(=O)CCc2cc(C)c(O)c(C(C)(C)C)c2)cc(C(C)(C)C)c1O,1.4%
10,CNC1CCCN(c2c(F)cc3c(=O)c(C(=O)O)cn(C4CC4)c3c2OC)C1 (stereo not given),-13.3%
11,C=CC(=O)NC(C)C,5.53%
12,CC[C@H]1OC(=O)[C@H](C)[C@@H](O[C@H]2C[C@@](C)(OC)[C@@H](O)[C@H](C)O2)[C@H](C)[C@@H](O[C@@H]2O[C@H](C)C[C@H](N(C)C)[C@H]2O)[C@](C)(O)C[C@@H](C)C(=O)[C@H](C)[C@@H](O)[C@]1(C)O,-13%
13,COC(CC(C)CCCC(C)(C)O)OC (stereo not given),0.388%
14,Cc1ccc(NC(=O)N(C)C)cc1NC(=O)N(C)C,-0.965%
15,O=C(O)CCCc1c[nH]c2ccccc12,1.38%
16,COc1cc(NC(C)CCCN)c2ncccc2c1 (stereo not given),-8.62%
17,CC(O)Cn1cnc2c1c(=O)n(C)c(=O)n2C (stereo not given),0.0456%
18,Oc1ccc2c(c1)Cc1ccccc1-2,-7.56%
19,CCCCCCCCCCCCCCCC(=O)OCC,-10.3%
20,COC(=O)Nc1nc2ccc(C(=O)C3CC3)cc2[nH]1,-9.6%

row,Structure (SMILES),"activity change, negative = cytotoxicity"
1,CC(=O)OCC1=C(C(=O)O)N2C(=O)[C@@H](NC(=O)CSc3ccncc3)[C@H]2SC1,-1.25%
2,CCN(CC)C(=O)/C(C#N)=C/c1cc(O)c(O)c([N+](=O)[O-])c1,4.68%
3,Cc1cc(CCCOc2c(C)cc(-c3noc(C(F)(F)F)n3)cc2C)on1,1.69%
4,CCC(CO)(CO)CO,-0.389% [at 81.1 µM]
5,CC(=O)OCCC1CCCCC1,12.9%
6,CCNc1nc(N)nc(Cl)n1,15.1%
7,CC(C)C(=O)OCCOc1ccccc1,-2.56%
8,CC(C)COC(=O)c1ccc(O)cc1,-10.1%
9,O=[N+]([O-])C1(Br)COCOC1,3.26%
10,CC(C)(O)c1coc(S(=O)(=O)NC(=O)Nc2c3c(cc4c2CCC4)CCC3)c1,-6.54%
11,CC(=O)C(=O)CC(C)C,-3.46%
12,CC1CCCC(=O)C1=O (stereo not given),-6.25%
13,CC(=O)NNC(C)=O,1.76% [at 81.1 µM]
14,COc1ccc(C)cc1,11%
15,CCCOC(=O)c1c(Cl)c(Cl)c(Cl)c(Cl)c1C(=O)OCCC,-6.86%
16,O=c1[nH]c2cc(C(F)(F)F)c(N3CCOCC3)cc2n(CP(=O)(O)O)c1=O,-7%
17,O=C(CCS)OCC(COC(=O)CCS)(COC(=O)CCS)COC(=O)CCS,9.11%
18,CCN(CC)c1cccc(O)c1,-4.17% [at 81.1 µM]
19,CCC1CCC(CCC(=O)O)C1 (stereo not given),3.87% [at 81.1 µM]
20,CCCCCCCCCCCCCOC(=O)CCSCCC(=O)OCCCCCCCCCCCCC,-4.54% [at 29.1 µM]

# — PubChem BioAssay (Tox21)
